This is a sample that favours compounds with a hit; in the whole collection about 8.3% have one here.
RORg inh = blocks mouse ROR gamma transcriptional activity | P51450 | Drosophila S2 Gal4-RORgamma UAS-luciferase reporter, 20 h | Potency, µM (titrated, usually from 53.6 µM), actives largely listed as inhibitors | 310,000 tested, 5.4% active | AID 2551; further: nearly all actives have a fitted effect of over 60% in size
Target sequence (P51450 whole entry, looked up, the tested form may be a part): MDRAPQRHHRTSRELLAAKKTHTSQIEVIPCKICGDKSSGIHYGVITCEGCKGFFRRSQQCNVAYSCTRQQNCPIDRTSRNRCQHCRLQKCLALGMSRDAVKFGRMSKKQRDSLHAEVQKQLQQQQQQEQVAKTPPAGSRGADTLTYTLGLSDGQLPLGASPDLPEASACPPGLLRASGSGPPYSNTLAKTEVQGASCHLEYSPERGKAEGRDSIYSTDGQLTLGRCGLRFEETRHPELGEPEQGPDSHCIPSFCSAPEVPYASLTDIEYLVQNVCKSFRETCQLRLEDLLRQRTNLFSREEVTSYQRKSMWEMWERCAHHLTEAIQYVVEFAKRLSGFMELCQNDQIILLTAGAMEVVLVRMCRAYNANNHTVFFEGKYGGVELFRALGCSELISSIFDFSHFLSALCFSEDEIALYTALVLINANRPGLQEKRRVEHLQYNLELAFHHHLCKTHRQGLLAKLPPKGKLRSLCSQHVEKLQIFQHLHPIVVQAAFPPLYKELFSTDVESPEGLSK
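Drosophila S2 cells stably expressing Gal4-DBD/mouse RORγ fusion under metallothionein promoter plus UAS-luciferase; compound 1 h, then 700 uM CuSO4 induction for 20 h at ambient temperature; inhibition read as reduced luminescence.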
MCF10A rerep = DNA re-replication induction in MCF 10a cells. MCF 10A DNA re-replication, Hoechst nuclear intensity, 48 h. Potency, µM (doses to about 46.1 µM), hits mostly activators. 350,000 tested, 2.9% active. AID 624296; further: nearly all actives have a fitted effect of over 50% in size
SW480 rerep = inducers of DNA re-replication in SW480 colon cancer cells; SW480 DNA re-replication, Hoechst DNA content imaging, 48 h; Potency, µM (doses to about 46.1 µM), usual class: activators; 340,000 tested, 1.8% active; further: nearly all actives have a fitted effect of over 55% in size
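Image-based DNA-content assay: after two days of treatment, nuclei were labelled with the DNA dye Hoechst and imaged, and hits were compounds raising the count of nuclei showing high fluorescence intensity.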
Giardia kill = Giardia lamblia killing; Giardia lamblia trophozoite viability; activity change, % at 7.66 µM, hits read low; 340,000 tested, 0.15% active; AID 540267; in the data active means activity change below about -80%; inconclusive means between about -30% and that limit;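 further: parasites exposed to compound for two days anaerobically before the ATP read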
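Luminescence from cellular ATP indicates surviving trophozoites (100 cells/well) following 48 hrs anaerobic compound treatment at 37 deg C; signal develops 15-30 min at room temperature.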
BCR signal inh = inhibitors of chronic active B-cell receptor signaling; Potency, µM (titrated, usually from 46.1 µM), hits mostly inhibitors; 340,000 tested, 0.05% active; ABC-DLBCL IkBa-CBG/CBR reporter, luminescence ratio, 4 h; active means well fitted inhibition curve with a large enough effect in the signal ratio, with a control signal flat, not every such curve was filed as active; inconclusive means small, poorly fitted or top-dose-only effect, or effect the other way, or a change in a side signal; the % refers to the signal ratio
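Cell line TMD8 (human ABC DLBCL), stably expressing tet-inducible CBG68-IkBa fusion and CBR; IMDM/0.5% FBS; cpd up to 46 uM; dox induction, 4 h, 37C/5% CO2; dual luminescence; green/red ratio; MG132 control.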
Gal4-VP16 FLuc = Gal4-VP16 reporter inhibition counter-screen | Drosophila S2 Gal4-VP16 UAS-luciferase, luminescence, 20 h | Potency, µM (series often up to 53.6 µM), actives largely listed as inhibitors | 310,000 tested, 3.5% active | AID 2546;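 further: Gal4-VP16 expression switched on by copper sulfate through the metallothionein promoter; nearly all actives have a fitted effect of over 50% in size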
A number is an active result; – = inactive; ? = inconclusive; · = no result shown; [ ] = another dose, or the depositor's remark. Unless noted, the call rests on the fitted dose curve; in most records, active means well fitted curve in the direction sought with a large enough effect; inconclusive means small, poorly fitted or top-dose-only effect, or another doubt; inactive means no such curve, though single readings can be large; an effect the other way counts as inactive or inconclusive.

SMILES	RORg inh	MCF10A rerep	SW480 rerep	Giardia kill	BCR signal inh	Gal4-VP16 FLuc
Cn1c(=O)c2c(nc(Br)n2C/C=N/NC(N)=S)n(C)c1=O	5µM	?	?	–	?	–
O=C(c1ccc(Br)cc1)N(Cc1nc2ccccc2c(=O)[nH]1)C1CCCC1	16µM	–	?	–	–	?
CCC(C)Sc1cc(-c2nc3ccc(Cl)cn3c2NC2CCCCC2)ccc1OC (configuration not stated)	·	?	?	–	?	·
COC(=O)c1sc(N2C(=O)C(O)=C(C(=O)c3ccc(C)o3)C2c2cccs2)nc1C (configuration not stated)	–	18µM	?	–	–	–
CCCCn1c(CNC(=O)C(C)(C)C)nc2ccccc21	13µM	–	–	–	–	?
CC(O)CN(CC(C)O)c1ccc2c(c1)Cc1cc([N+](=O)[O-])ccc1-2 (configuration not stated)	·	11.6µM	8.2µM	–	·	·
Cc1cc(NC(=O)CSc2nnc(N)s2)c([N+](=O)[O-])cc1C	–	–	–	–	–	–
O=C(NCCOc1ccccc1)c1cc([N+](=O)[O-])ccc1N1CCOCC1	·	10µM	2.9µM	–	–	·
COc1cccc(NC(=S)N(CCCN2CCOCC2)Cc2cn(C)c3ccccc23)c1	18µM	–	–	–	–	?
O=C(NC(=S)Nc1nc2c(ccc3ccccc32)s1)c1cccs1	2.5µM	–	–	–	–	3.2µM
N#CCCN(Cc1cccnc1)C(=S)NC(=O)c1ccco1	–	–	–	–	?	–
CN(C)S(=O)(=O)c1ccc(NC(=O)N2CCN(c3cccc(C(F)(F)F)c3)CC2)cc1	?	?	–	–	?	10µM
O=C(NCCc1c[nH]c2ccccc12)/C(=C/c1cccnc1)NC(=O)c1cccs1	–	–	–	–	–	–
O=C(Nc1nc2c(ccc3ccccc32)s1)c1ccco1	–	?	–	–	?	–
COC(=O)c1ccc(/C=C2/SC(=S)N(CCCC(=O)Nc3ccc(O)cc3)C2=O)cc1	–	?	?	–	?	–
CC1CCCCN1C(=O)CSc1nc(N)nc(N)n1 (configuration not stated)	·	–	–	–	–	·
CCCN1C(=O)CC(=O)N=C1SCC(=O)Nc1ccccc1F	·	–	–	–	–	·
O=C(Nc1ccc(-c2cccc(F)c2)cc1)C1CCCN(Cc2ccccn2)C1 (configuration not stated)	13µM	?	?	–	?	11µM
Cc1ccc(OCc2nnc(SCC(=O)c3cccc([N+](=O)[O-])c3)n2C)cc1	2µM	?	–	–	–	?
CCCn1c(SCC(=O)NCC(=O)Nc2ccc(F)c(F)c2F)nc2ccccc2c1=O	·	–	–	–	–	·
CCCCCCCC(=O)N/N=C(\C)c1ccc(N)cc1	–	·	·	·	–	–
CCN(CC)CCCNc1ccc2ncn3c4ccc(O)cc4c(=O)c1c23	·	?	7.3µM	–	·	·
O=C(Nc1ccc(CN2CCOCC2)cc1)c1ccccc1F	0.63µM	–	–	–	?	11µM
CC(CNS(=O)(=O)c1ccccc1)(c1ccccc1)N1CCCCC1 (configuration not stated)	–	–	2.6µM	–	–	–
O=C(COC(=O)c1cccc(S(=O)(=O)N2CCCC2)c1)Nc1ccccc1C(F)(F)F	·	–	4.6µM	–	–	·
SMILES	RORg inh	MCF10A rerep	SW480 rerep	Giardia kill	BCR signal inh	Gal4-VP16 FLuc
Cc1[nH]n(-c2ccccc2)c(=S)c1C=Nc1ccc([N+](=O)[O-])cc1	3.2µM	?	–	–	–	7.1µM
CCN(Cc1ccccc1)C(=O)C1CCN(Cc2sccc2C)CC1	–	–	29µM	–	–	–
CCC(C)NS(=O)(=O)c1ccc(NC(=O)Cc2ccc(OC)cc2)cc1 (configuration not stated)	?	–	–	–	–	–
COc1ccc(CCNC(=O)C2CCCN2C(=O)Nc2ccc(Cl)cc2)cc1OC (configuration not stated)	–[1.91 µM]	–	–	–	–	–
CCCCCCCCCn1c2c(c(=N)c3c1CCC3)CCCC2	3.98µM	?	?	–	?	?
O=S(=O)(c1ccccc1C(F)(F)F)N1CCN(c2nc(-c3cccs3)nc3ccccc23)CC1	·	·	·	–	·	·
O=[N+]([O-])c1ccc(COc2ncnc3ccccc23)cc1	–	–	–	–	?	–
C=CCSc1nsc(NC(=O)Nc2ccc(F)cc2)n1	?	?	–	–	?	3.5µM
Cc1ccc(C2=NOC(=O)/C2=C\C=C\c2ccccc2)cc1	14µM	5.2µM	?	–	?	?
O=C(CN1CCOCC1)Nc1nc(-c2ccc3c(c2)CCN3S(=O)(=O)c2ccccc2)cs1	–	?	–	–	–	?
Cc1ccc(NC(=S)NCc2ccccc2)c(C)c1	5µM	–	–[9.22 µM]	–	?	7.1µM
O=C(NCCOc1ccccc1)C1CCC(=O)N(CCCN2CCCC2=O)C1 (configuration not stated)	–	–	–	–	–	–
COc1ccc(N2CC(NC(=O)N3CCN(c4ccccc4)CC3)CC2=O)cc1 (configuration not stated)	–	–	–	–	–	–
Oc1ccc(/C=N/Nc2nc(N3CCCCCC3)nc(N3CCCCCC3)n2)c(O)c1	16µM	?	?	–	?	?
COc1cccc(-c2nc3ccccc3c(=O)o2)c1	–	–	?	–	?	–
Clc1ccc(-n2ncc3c(N4CCCCCC4)ncnc32)cc1	?	–	–	?	?	14µM
COc1cccc(NC(=O)CN(C)C(=O)c2c(-c3ccccc3)noc2C)c1	–	–	–	–	–	–
O=C1C(c2ccccc2)=[N+]([O-])c2ccccc21	·	?	?	–	?	·
N#Cc1cc([N+](=O)[O-])ccc1NC(=O)CSc1n[nH]c(=O)n1C1CC1	·	–	–	–	?	·
COc1cc(/C=C2\SC(N)=NC2=O)cc(Cl)c1O	–	–	–	–	–	–
C=CCC1CCC/C(=N\NS(=O)(=O)c2ccc(C)cc2)C1 (configuration not stated)	–	?	–	–	–	–
COc1ccc(CN(C)CC(=O)NCC(=O)Nc2c(C)cccc2C)cc1	·	–	–	?	–	·
S=C(Nc1ccc2nsnc2c1)N1CCCCCC1	–	–	?	–	–	–

Screens deposited in PubChem by National Center for Advancing Translational Sciences (NCATS).
